The target of assay [1] is Peroxisome proliferator-activated receptor gamma (Homo sapiens) (UniProt P37231). Briefly: NVS_NR_hPPARg: NovaScreen (NVS) Nuclear Receptor Binding Assay for human Peroxisome Proliferator-activated Receptor gamma (PPARg) (AID 2283370). In short, it runs like this: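 Chemicals were tested first in duplicate at 25 uM, then in concentration series if active. Binding to cell-free PPARg protein was measured by fluorescence polarization after 2 h, with loss of signal scored against DMSO.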

Assay [2] has as its target Agonist Androgen Response Element (ARE), AR (gene 367) (UniProt P10275). As to the kind of experiment: OT_AR_ARELUC_AG_1440: Odyssey Thera (OT) 24-hour CHO-K1 Luciferase Assay for Agonist Androgen Response Element (ARE) (AID 2283379). The essentials:
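CHO-K1 cells carrying an ARE-driven luciferase reporter were exposed to compounds for 24 h. Luminescence was then read after adding a D-luciferin/ATP mix, and activity was scored as a gain in signal over DMSO vehicle.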

The target of assay [3] is Estrogen receptor beta (Homo sapiens) (UniProt Q92731). As to the kind of experiment: OT_ER_ERbERb_1440: Odyssey Thera (OT) 24-hour HEK293T Protein-Complementation Assay for Estrogen Receptor-beta/-beta Homodimer (AID 2283380).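 Further: scored as signal increase over DMSO baseline for both agonists and antagonists.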 The essentials:
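HEK293T cells stably expressing ER beta LBD (aa 310-547) homodimer fragment-complementation reporter, dosed 24 h. Cells formaldehyde-fixed, Draq5-stained; gain in nuclear (agonist) or nuclear plus cytoplasmic (antagonist) fluorescence versus DMSO read by laser scanning cytometry.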

Assay [4] concerns the target Estrogen receptor (Homo sapiens) (UniProt P03372). Briefly: OT_ERa_GFPERaERE_0120: Odyssey Thera (OT) 2-hour HeLa Transcription Induction Assay for Estrogen Receptor (AID 2283382). The essentials: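 HeLa, 384-well, 2 h chemical exposure; GFP reporter induction (ERE), fluorescence microscopy; high content image analysis; positive fitting direction vs DMSO.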
Assay [5] has as its target Bile acid receptor (Homo sapiens) (UniProt Q96RI1). As to the kind of experiment: OT_FXR_FXRSRC1_1440: Odyssey Thera (OT) 24-hour HEK293T Protein-Complementation Assay for Farnesoid X receptor/SRC-1 Co-activator (AID 2283384). The essentials:
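Compounds are applied to human kidney HEK293T cells expressing bait and prey fused to reporter protein fragments; after 24 h, reconstituted reporter fluorescence is measured. Activity is fitted as signal gain over DMSO.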

Assay [6] concerns the target Peroxisome proliferator-activated receptor gamma (Homo sapiens) (UniProt P37231). Briefly: OT_PPARg_PPARgSRC1_0480: Odyssey Thera (OT) 8-hour Protein-Complementation Assay for Peroxisome Proliferator-activated Receptor Gamma / SRC-1 Co-activator (AID 2283387).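 Further: nuclear to cytoplasmic split Venus YFP fluorescence ratio reporting PPARg SRC-1 interaction.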 The essentials: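 Protein-fragment complementation in HEK293T: Venus YFP halves (residues 1-158, 159-239, mutated to IFP1/IFP2) fused to PPARg/SRC-1. 8 h exposure; N/C ratio at 488 nm; DMSO negative control.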

The target is the same in assay [7]. Briefly: OT_PPARg_PPARgSRC1_1440: Odyssey Thera (OT) 24-hour Protein-Complementation Assay for Peroxisome Proliferator-activated Receptor Gamma/ SRC-1 Co-activator (AID 2283388).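 Further: nuclear to cytoplasmic ratio of reconstituted Venus YFP fluorescence in fixed imaged cells.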 The essentials:
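Protein-fragment complementation between PPARg and coactivator SRC-1 was measured by fluorescence imaging in transiently transfected HEK293T cells after 24 h treatment. Signal was quantified as N/C ratio in the 488 nm channel, with DMSO as negative control.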

Assay [8] deals with Estrogen receptor (Homo sapiens) (UniProt P03372). Briefly: OT_ERa_GFPERaERE_0480: Odyssey Thera (OT) 8-hour HeLa Transcription Induction Assay for Estrogen Receptor (AID 2283381; active means hit-call score of the fitted dose curve at least 0.9, where 1 is the maximum; inactive means score below 0.9). The essentials:
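Fluorescent reporter signal, imaged by microscopy and scored with image-analysis algorithms, was taken 8 h after chemical dosing of HeLa cells; activity was fitted upward relative to DMSO.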

Assay [9] deals with Bile acid receptor (Homo sapiens) (UniProt Q96RI1). Briefly: OT_FXR_FXRSRC1_0480: Odyssey Thera (OT) 8-hour HEK293T Protein-Complementation Assay for Farnesoid X receptor/SRC-1 Co-activator (AID 2283383). The essentials:
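Human kidney HEK293T cells carried FXR/SRC-1 fragment-complementation constructs. Compounds were added and incubated 8 h. Reporter reassembly upon receptor–co-activator interaction was then quantified by fluorescence, with curves fitted in the positive direction relative to DMSO.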

Assay [10] deals with Retinoic acid receptor RXR-alpha (Homo sapiens) (UniProt P19793). As to the kind of experiment: OT_NURR1_NURR1RXRa_0480: Odyssey Thera (OT) 8-hour HEK293T Protein Complementation Assay for Nurr1/retinoid X receptor (RXR) (AID 2283385). The essentials:
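8 h compound exposure, HEK293T; Nurr1/RXRα fragment complementation; fluorescence intensity; positive fitting direction vs DMSO baseline.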

Assay [11] shares this target. Briefly: OT_NURR1_NURR1RXRa_1440: Odyssey Thera (OT) 24-hour HEK293T Protein Complementation Assay for Nurr1/retinoid X receptor (RXR) (AID 2283386). In short, it runs like this: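 Interaction of Nurr1 with RXRα brings fused reporter fragments together in human HEK293T cells, restoring a functional reporter. Fluorescence intensity is measured 24 h after chemical treatment, and values are analysed in the positive direction against DMSO.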

Assay [12] relates to guinea pig Dopamine Transporter (DAT), gene 100714898. As to the kind of experiment: NVS_TR_gDAT: NovaScreen (NVS) Transporter Assay for guinea pig Dopamine Transporter (DAT) (AID 2283369).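 Further: active compounds lower bound radioligand signal relative to DMSO.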 The essentials: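 Scintillation counts of filter-retained radioligand report binding to guinea pig striatal membranes after 2 h. Activity scored as signal loss relative to DMSO, first at 25 uM in duplicate, then in concentration series to 50 uM.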

Assay [13] relates to rat Norepinephrine Transporter (NET), gene 83511. Briefly: NVS_TR_rNET: NovaScreen (NVS) Transporter Assay for rat Norepinephrine Transporter (NET) (AID 2283373). In short, it runs like this:
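Rat forebrain membranes; radioligand binding measured by filter-based scintillation counting 1 hour after dosing. Loss of specific binding versus DMSO baseline scored; primary screen in duplicate at 25 uM, actives followed up in concentration series.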

The target in assay [14] is human Dopamine Transporter (DAT), SLC6A3 (gene 6531) (UniProt Q01959). Briefly: NVS_TR_hDAT: NovaScreen (NVS) Transporter Assay for human Dopamine Transporter (DAT) (AID 2283374).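 Further: activity means loss of bound radioligand signal relative to DMSO.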 The essentials:
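Cell-free radioligand displacement binding at human DAT, 1 h after dosing, with filtration and scintillation counting. Primary screen in duplicate at 25 uM, actives then in concentration series. Loss of bound signal versus DMSO scored.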

Assay [15] concerns the target human Norepinephrine Transporter (NET), SLC6A2 (gene 6530) (UniProt P23975). Briefly: NVS_TR_hNET: NovaScreen (NVS) Transporter Assay for human Norepinephrine Transporter (NET) (AID 2283377).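 Further: displacement of radioligand from human NET seen as loss of scintillation signal.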 In short, it runs like this:
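Cell-free radioligand binding using CHO-derived membrane protein expressing human NET, read by filter scintillation counting 1 h after dosing; loss of signal vs DMSO. Initial duplicate screen at 25 uM, actives retested in concentration series.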

Assay [16] deals with mouse Estrogen Receptor alpha (Era), Esr1 (gene 13982) (UniProt P19785). Briefly: NVS_NR_mERa: NovaScreen (NVS) Nuclear Receptor Binding Assay for mouse Estrogen Receptor alpha (Era) (AID 2283378).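 Further: hit means loss of bound radioligand signal relative to DMSO.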 The essentials: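 Extracted mouse Era incubated with tritiated or iodinated radioligand plus test chemical, 18 h. Bound fraction separated on filters, counted by scintillation. DMSO = negative control/baseline; duplicate single-point at 25 uM, then concentration-response follow-up.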

The target in assay [17] is human Serotonin Transporter (SERT), SLC6A4 (gene 6532) (UniProt P31645). Briefly: NVS_TR_hSERT: NovaScreen (NVS) Transporter Assay for human Serotonin Transporter (SERT) (AID 2283372). In short, it runs like this: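 Radioligand binding to native SERT in human platelet membranes, read by filter-based scintillation counting 1 h after dosing. Primary screen in duplicate at 25 uM; actives followed up in concentration series; loss of signal versus DMSO baseline.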

A short description of assay [18]: CEETOX_H295R_11DCORT: CeeTox H295R High-throughput Steroidogenesis Assay for 11-Deoxycortisol (11DCORT) (AID 2283432; active means hit-call score of the fitted dose curve at least 0.9, where 1 is the maximum; inactive means score below 0.9). The note with it: actives raise or lower the signal. In short, it runs like this: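 Adrenal carcinoma line H295R, run per OECD 456 with minor changes, was forskolin-stimulated (10 uM, 48 h) before a 48 h chemical exposure at 0.1% DMSO. Secreted 11-deoxycortisol was quantified by HPLC-MS/MS.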

Assay [19] in a line: CEETOX_H295R_OHPREG: CeeTox H295R High-throughput Steroidogenesis Assay for OH-Pregnenolone (OHPREG) (AID 2283434; active means hit-call score of the fitted dose curve at least 0.9, where 1 is the maximum; inactive means score below 0.9). Conditions: actives raise or lower the signal. In short, it runs like this:
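H295R cells pre-stimulated 48 h with 10 uM forskolin, then exposed 48 h to chemical in 0.1% DMSO. 17alpha-hydroxypregnenolone in medium quantified by MTBE extraction and HPLC-MS/MS; bidirectional fit versus DMSO, viability checked by MTT.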

Consider seven compounds from PubChem BioAssay (EPA / NIEHS).

“And” between values parts separate entries of the source, which are not always exact repeats. Identical values can stand only once. Results filed as inconclusive are left out. Some compounds were tested as several samples or in several runs, with calls that do not always agree. The source made the active and inactive calls. How the source made its calls, unless noted: active means hit-call score of the fitted dose curve at least 0.9, where 1 is the maximum; inconclusive means response in the unintended direction; inactive means score below 0.9.

In general, AC50 refers to the midpoint of the concentration-response curve, whichever way the signal moves.

Agonist Androgen Response Element (ARE), AR (gene 367), sequence (P10275 whole entry, looked up): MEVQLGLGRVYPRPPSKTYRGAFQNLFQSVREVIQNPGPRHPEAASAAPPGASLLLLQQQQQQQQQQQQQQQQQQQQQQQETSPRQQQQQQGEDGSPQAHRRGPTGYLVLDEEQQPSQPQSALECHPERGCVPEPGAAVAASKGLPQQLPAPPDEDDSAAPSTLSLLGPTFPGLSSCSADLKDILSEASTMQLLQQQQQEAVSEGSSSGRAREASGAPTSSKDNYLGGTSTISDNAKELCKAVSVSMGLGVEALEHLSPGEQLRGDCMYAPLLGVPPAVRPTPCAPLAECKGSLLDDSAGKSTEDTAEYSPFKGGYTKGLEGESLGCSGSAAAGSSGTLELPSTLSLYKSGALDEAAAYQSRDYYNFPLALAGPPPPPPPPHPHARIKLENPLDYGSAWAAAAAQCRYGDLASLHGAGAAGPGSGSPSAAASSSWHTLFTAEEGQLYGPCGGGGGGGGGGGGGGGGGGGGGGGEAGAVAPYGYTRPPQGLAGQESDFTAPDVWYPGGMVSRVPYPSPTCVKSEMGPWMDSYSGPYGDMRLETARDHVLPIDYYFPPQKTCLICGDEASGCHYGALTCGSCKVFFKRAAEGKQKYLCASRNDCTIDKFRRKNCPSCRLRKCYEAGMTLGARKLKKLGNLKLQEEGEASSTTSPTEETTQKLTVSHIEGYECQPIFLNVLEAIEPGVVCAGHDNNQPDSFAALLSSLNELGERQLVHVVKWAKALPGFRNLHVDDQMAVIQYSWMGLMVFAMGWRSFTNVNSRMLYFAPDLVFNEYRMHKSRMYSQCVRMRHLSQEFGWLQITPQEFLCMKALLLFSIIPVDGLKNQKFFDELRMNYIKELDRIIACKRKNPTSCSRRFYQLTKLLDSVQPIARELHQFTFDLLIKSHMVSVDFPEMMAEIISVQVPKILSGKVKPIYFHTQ
Estrogen receptor beta (Homo sapiens), sequence (Q92731 whole entry, looked up, the tested form may be a part): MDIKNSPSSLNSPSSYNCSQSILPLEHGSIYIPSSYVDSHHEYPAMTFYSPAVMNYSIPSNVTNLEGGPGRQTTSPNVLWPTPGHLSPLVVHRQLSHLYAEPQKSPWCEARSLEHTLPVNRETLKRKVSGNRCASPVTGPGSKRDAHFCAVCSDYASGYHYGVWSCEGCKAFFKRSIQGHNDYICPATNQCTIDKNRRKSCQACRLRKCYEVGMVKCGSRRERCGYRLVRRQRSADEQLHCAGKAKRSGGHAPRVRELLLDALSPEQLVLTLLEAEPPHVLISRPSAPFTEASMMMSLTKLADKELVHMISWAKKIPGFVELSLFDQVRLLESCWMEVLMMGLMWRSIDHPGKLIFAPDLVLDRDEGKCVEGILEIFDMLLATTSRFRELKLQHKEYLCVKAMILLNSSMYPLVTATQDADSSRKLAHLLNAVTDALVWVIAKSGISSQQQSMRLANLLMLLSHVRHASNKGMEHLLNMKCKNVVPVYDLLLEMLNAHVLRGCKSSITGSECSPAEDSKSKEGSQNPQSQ
Retinoic acid receptor RXR-alpha (Homo sapiens), sequence (P19793 whole entry, looked up, the tested form may be a part): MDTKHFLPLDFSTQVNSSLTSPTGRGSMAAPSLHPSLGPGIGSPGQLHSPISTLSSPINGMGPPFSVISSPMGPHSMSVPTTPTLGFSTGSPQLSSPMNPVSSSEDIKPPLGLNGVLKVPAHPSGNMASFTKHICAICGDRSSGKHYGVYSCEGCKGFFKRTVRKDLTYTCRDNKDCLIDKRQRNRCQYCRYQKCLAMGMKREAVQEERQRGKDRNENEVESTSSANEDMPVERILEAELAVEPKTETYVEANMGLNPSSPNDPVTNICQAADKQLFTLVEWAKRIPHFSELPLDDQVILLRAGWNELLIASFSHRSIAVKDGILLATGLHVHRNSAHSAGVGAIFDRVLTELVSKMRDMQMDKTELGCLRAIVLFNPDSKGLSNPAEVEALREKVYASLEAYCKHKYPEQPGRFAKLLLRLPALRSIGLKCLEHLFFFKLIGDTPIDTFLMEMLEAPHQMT
Estrogen receptor (Homo sapiens), sequence (P03372 whole entry, looked up): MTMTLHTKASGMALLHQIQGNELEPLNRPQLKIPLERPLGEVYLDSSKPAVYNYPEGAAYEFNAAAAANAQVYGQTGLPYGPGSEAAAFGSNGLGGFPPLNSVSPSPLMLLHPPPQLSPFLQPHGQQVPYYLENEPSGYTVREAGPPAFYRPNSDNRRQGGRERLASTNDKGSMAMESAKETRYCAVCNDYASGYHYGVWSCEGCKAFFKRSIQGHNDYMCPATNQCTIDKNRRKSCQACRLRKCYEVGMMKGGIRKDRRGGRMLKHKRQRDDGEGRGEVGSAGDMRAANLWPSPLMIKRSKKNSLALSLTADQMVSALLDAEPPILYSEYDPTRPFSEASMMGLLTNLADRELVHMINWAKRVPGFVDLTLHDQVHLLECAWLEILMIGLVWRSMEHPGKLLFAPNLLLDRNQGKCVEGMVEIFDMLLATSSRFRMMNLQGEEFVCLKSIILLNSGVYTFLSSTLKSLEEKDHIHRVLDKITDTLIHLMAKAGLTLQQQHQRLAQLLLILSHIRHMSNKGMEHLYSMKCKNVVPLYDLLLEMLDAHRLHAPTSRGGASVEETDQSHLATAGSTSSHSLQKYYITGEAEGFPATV
human Norepinephrine Transporter (NET), SLC6A2 (gene 6530), sequence (P23975 whole entry, looked up): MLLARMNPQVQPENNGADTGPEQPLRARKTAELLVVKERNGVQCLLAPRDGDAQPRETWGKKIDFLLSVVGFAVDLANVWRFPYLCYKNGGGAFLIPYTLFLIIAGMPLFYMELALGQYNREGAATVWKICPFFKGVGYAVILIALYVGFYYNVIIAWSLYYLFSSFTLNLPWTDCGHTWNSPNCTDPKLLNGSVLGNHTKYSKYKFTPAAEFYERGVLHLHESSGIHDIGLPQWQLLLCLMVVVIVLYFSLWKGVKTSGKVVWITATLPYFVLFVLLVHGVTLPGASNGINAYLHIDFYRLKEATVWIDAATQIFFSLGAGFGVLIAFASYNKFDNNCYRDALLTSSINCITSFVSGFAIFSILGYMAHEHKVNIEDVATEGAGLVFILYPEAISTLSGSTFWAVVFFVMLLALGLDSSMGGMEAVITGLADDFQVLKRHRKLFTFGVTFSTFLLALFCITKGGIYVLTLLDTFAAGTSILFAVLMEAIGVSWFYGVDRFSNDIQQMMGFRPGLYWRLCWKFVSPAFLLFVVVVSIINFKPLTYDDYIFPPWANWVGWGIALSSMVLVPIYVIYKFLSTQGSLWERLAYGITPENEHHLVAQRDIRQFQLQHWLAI
Bile acid receptor (Homo sapiens), sequence (Q96RI1 whole entry, looked up, the tested form may be a part): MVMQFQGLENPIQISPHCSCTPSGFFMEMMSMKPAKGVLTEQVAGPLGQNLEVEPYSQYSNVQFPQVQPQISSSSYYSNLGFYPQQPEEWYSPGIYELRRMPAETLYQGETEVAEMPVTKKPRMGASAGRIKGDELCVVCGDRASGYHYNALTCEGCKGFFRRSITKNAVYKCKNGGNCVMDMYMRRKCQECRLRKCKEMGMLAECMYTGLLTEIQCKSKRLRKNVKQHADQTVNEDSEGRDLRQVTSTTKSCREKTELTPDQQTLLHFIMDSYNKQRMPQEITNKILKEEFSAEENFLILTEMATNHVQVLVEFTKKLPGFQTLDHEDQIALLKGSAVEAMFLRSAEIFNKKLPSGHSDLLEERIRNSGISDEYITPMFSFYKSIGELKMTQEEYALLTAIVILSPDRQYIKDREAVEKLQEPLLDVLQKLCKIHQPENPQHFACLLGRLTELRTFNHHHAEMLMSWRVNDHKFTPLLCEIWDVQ
Peroxisome proliferator-activated receptor gamma (Homo sapiens), sequence (P37231 whole entry, looked up, the tested form may be a part): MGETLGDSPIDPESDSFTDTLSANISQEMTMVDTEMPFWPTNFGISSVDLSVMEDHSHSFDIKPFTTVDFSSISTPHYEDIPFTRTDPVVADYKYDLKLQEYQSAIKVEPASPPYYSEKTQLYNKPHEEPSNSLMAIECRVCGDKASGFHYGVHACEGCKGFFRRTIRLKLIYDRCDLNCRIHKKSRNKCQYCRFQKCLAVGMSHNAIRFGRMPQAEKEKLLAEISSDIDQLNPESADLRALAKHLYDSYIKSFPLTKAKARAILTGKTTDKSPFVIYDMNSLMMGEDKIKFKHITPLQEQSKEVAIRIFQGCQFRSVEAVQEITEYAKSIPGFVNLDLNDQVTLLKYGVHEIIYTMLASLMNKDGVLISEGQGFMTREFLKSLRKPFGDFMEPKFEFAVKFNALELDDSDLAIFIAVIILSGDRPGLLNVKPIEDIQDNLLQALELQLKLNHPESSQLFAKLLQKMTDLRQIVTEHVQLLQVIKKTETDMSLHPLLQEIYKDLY
human Dopamine Transporter (DAT), SLC6A3 (gene 6531), sequence (Q01959 whole entry, looked up): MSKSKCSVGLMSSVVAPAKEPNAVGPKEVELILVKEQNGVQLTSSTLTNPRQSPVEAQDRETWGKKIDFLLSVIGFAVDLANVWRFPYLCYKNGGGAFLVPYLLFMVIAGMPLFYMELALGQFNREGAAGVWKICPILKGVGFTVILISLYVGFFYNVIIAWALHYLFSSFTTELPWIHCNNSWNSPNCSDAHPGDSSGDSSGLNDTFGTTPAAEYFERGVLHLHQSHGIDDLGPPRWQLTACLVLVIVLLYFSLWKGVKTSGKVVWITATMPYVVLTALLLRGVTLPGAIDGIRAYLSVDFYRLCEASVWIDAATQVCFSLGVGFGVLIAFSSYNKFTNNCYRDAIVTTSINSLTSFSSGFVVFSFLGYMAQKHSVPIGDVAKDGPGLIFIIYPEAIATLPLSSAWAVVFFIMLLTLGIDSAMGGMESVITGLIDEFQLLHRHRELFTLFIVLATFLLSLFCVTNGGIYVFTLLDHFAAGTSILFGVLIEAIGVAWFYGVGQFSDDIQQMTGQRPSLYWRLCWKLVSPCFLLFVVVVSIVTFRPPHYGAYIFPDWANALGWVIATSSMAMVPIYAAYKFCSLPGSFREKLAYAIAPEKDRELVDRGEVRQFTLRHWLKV

On to `Cc1cc(CCN2CCN(c3nsc4ccccc34)CC2)cc2c1NC(=O)CC2(C)C`, for which the result in assay [1], in assay [2], in assay [3], in assay [5], in assay [6] and in assay [7] was inactive. Besides, the AC50 in [4] was 15.3 µM (active).

For `CN(C)C=O`, the compound was classed as inactive in [1], in assay [3], in assay [8], in assay [4], in [9] and in assay [5]. The outcome in assay [10], in assay [11], in assay [6] and in assay [7] was inactive.

For `CC(=O)NC1(c2cccc(F)c2)CCN(CC[C@@]2(c3ccc(Cl)c(Cl)c3)CN(c3ccccc3)C(=O)CO2)CC1`, the concentration at half-maximal activity (AC50) in assay [12] is 25.1 µM (active); in assay [13], 9.66 µM (active); in assay [14] it was 9.61 µM (active); in [15] it was 10.1 µM (active); in assay [4], 62.3 µM (active); in [9], 9.52 µM (active). Besides, the AC50 in [5] is 9.83 µM (active). Moreover, the compound was classed as inactive in assay [16], in assay [11], in [6] and in assay [7].

With `COCC(C)OCC(C)O` (stereo not drawn), the call in [1], in assay [17], in assay [2], in assay [3], in [4] and in assay [5] was inactive. The compound was called inactive in assay [10], in assay [11], in assay [6] and in [7].

Take `CCC(=C(c1ccc(O)cc1)c1ccc(OCCN(C)C)cc1)c1ccccc1`: the AC50 in assay [12] was 3.77 µM (active); in assay [14] it was 1.48 µM (active); in assay [15], 4.24 µM (active); in assay [9], 7.35 µM (active) and 7.42 µM (active) and 7.26 µM (active); in [5] it was 7.46 µM (active) and 7.54 µM (active) and 7.53 µM (active). Also, the compound was called inactive in assay [1], in [2], in assay [9], in [5], in [11] and in assay [6]. Besides, the call in [7], in assay [18] and in assay [19] was inactive.

As for `NC(=O)N1C(=O)C(C(=O)c2cc(Cl)cs2)c2cc(F)c(Cl)cc21` (stereo not drawn), the AC50 was 5.35 µM (active) in [1]; 25 µM (active) in [15]; 81.9 µM (active) in [5]; 13.2 µM (active) in assay [10]; 32.9 µM (active) in [11]. In addition, the compound was classed as inactive in [2], in assay [3], in assay [8], in [4], in assay [9] and in [10]. For the same compound, the outcome in assay [11], in [6] and in [7] was inactive.

Consider `C#C[C@]1(O)CC[C@H]2[C@@H]3CCC4=CC(=O)CC[C@@H]4[C@H]3CC[C@@]21C`, for which the compound was classed as inactive in [1], in [3], in assay [10], in assay [11], in assay [6] and in assay [7]. Besides, the AC50 in assay [3] is 29.3 µM (active) and 30.3 µM (active) and 22.2 µM (active).
